From PubChem BioAssay
For some assays here: Measured potencies and affinities stand elsewhere. Calls of active or inactive are those of the source. Unless noted, no rule for the calls is given here.

Columns and labels:
[1] = antimalarial activity against Dd2 strain (AID 2302;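 active = growth inhibition above 50% at the single 2 µM test dose, taken to imply half-maximal potency below 2 µM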;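 also: 0% = DMSO untreated growth and 100% = chloroquine plus artemisinin killed control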); settings: P. falciparum Dd2 in RBCs, LDH growth readout, 72 h; at 2 µM; stronger effect = higher value
[2] = human hepatoma cell viability loss – ATP luminescence, cytotoxicity control for P. falciparum antimalarial project, primary screen (AID 2303;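 active = inhibition above 50%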;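 also: 0% = DMSO wells and 100% = digitonin-killed cells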); settings: HepG2 viability, 24-48 h, at 10 µM, stronger effect = higher value
[3] = target: L-lactate dehydrogenase (Plasmodium falciparum (isolate CDC / Honduras)) (UniProt Q27743); assay: PfLDH activity inhibition – cell lysate, 3D7 strain, counter-screen for P. falciparum growth inhibition project (AID 2304);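 also: 0% = vehicle and 100% = reference inhibitor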; settings: P. falciparum 3D7 crude extract, LDH APAD/NBT absorbance; at 2 µM; stronger effect = higher value
[4] = inhibition of 3D7 malaria parasite growth – strain 3D7 (AID 2306);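 also: 0% = DMSO wells and 100% = chloroquine plus artemisinin control wells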; settings: P. falciparum 3D7 erythrocytic growth, LDH absorbance, 72 h; at 2 µM; stronger effect = higher value
[5] = target: Calcium-dependent protein kinase 1 (Plasmodium falciparum (isolate 3D7)) (UniProt P62344); assay: PfCDPK1 kinase inhibitors, biochemical, TCAMS library (AID 1159585; cut-off not given, nearly all actives have IC50 up to about 0.98 µM;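 also: inhibitors leave more ATP so luminescence rises with inhibition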); settings: recombinant PfCDPK1, Kinase-Glo ATP depletion luminescence
[6] = target: Plasmodium falciparum protein kinase 6 (PK6, PF3D7_1337100) (UniProt Q8IDW1); assay: PfPK6 kinase inhibitors, biochemical, TCAMS library (AID 1159586); settings: recombinant PfPK6, Kinase-Glo ATP depletion luminescence
[7] = target: Protein kinase 7 (PK7), Plasmodium falciparum 3D7 (PF3D7_0213400) (UniProt Q7YTF7); assay: inhibition of Plasmodium PK7 catalytic activity – biochemical, TCAMS antimalarial set, Kinase-Glo luminescence (AID 1159587); settings: recombinant PfPK7, Kinase-Glo ATP depletion luminescence
[8] = target: Calcium-dependent protein kinase 4 (Plasmodium falciparum (isolate 3D7)) (UniProt Q8IBS5); assay: PfCDPK4 kinase inhibitors, biochemical, TCAMS library (AID 1159588; cut-off not given, nearly all actives have IC50 up to about 0.91 µM); settings: recombinant PfCDPK4, Kinase-Glo ATP depletion luminescence
Sequence of Calcium-dependent protein kinase 4 (Plasmodium falciparum (isolate 3D7)) (Q8IBS5 whole entry, looked up): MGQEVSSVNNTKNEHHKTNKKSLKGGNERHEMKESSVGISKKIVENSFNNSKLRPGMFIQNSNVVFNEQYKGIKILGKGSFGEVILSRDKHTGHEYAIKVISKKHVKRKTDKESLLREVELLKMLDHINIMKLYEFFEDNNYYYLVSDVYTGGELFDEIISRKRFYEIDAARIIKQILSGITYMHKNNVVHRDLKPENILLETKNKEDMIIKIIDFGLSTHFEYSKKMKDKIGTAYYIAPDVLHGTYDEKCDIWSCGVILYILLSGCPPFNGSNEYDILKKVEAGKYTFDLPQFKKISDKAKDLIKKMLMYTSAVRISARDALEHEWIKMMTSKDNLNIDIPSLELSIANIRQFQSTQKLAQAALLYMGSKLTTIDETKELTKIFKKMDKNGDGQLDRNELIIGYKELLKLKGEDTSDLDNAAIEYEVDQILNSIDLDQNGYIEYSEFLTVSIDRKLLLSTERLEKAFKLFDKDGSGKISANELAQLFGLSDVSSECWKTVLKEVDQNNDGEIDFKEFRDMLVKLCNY

Sequence of Protein kinase 7 (PK7), Plasmodium falciparum 3D7 (PF3D7_0213400) (Q7YTF7 1-343): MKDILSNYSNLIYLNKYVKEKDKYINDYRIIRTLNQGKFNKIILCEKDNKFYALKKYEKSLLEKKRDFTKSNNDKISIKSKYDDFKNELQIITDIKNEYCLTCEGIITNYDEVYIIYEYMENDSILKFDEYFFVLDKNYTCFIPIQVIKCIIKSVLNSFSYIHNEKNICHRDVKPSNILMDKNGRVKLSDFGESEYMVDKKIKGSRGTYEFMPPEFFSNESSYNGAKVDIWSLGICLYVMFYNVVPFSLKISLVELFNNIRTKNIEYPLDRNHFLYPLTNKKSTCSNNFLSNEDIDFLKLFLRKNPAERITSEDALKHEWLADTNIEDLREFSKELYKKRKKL
Sequence of L-lactate dehydrogenase (Plasmodium falciparum (isolate CDC / Honduras)) (Q27743 whole entry, looked up): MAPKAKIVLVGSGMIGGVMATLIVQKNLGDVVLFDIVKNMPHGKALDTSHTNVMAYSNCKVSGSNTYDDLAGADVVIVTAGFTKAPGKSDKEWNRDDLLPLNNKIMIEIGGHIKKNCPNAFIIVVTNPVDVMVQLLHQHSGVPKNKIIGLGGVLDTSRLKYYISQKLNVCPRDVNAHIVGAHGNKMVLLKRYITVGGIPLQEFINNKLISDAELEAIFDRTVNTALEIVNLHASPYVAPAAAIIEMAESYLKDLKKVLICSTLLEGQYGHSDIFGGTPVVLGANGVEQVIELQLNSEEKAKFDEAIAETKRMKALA
Sequence of Plasmodium falciparum protein kinase 6 (PK6, PF3D7_1337100) (Q8IDW1 1-305): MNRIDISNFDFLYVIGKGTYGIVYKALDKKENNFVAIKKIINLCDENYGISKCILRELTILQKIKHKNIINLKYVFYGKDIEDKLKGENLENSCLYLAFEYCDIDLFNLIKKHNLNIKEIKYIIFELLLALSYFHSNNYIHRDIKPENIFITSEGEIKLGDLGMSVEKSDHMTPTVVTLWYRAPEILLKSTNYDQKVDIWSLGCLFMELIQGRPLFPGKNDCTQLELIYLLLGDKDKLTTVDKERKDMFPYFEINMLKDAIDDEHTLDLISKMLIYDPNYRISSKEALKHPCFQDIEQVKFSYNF
Sequence of Calcium-dependent protein kinase 1 (Plasmodium falciparum (isolate 3D7)) (P62344 whole entry, looked up): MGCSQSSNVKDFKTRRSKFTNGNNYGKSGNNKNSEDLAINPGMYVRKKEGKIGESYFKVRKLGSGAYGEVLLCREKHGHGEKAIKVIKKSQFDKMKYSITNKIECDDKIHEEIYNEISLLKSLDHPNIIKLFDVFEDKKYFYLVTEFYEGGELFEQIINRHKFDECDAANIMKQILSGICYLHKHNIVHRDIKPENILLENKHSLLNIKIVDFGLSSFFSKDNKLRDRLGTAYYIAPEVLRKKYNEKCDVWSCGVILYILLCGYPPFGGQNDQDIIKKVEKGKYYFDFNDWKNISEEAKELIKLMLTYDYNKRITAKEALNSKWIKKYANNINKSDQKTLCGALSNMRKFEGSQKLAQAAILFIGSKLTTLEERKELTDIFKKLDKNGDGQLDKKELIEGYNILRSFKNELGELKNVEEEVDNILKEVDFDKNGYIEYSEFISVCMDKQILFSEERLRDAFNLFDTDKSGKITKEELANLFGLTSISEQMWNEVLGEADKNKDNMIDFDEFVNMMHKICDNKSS

Cc1sc2nc(CN3CCCC3)nc(-n3c(NCCO)nc4ccccc43)c2c1C
active: growth inhibition [4] 96%
inactive: growth inhibition [1] 11% | inhibition [2] 19% | inhibition [3] -2% | outcome [5] | outcome [6] | outcome [7] | outcome [8]

O=C(NNC(=O)c1ccc(CCN2CCC(c3nc(COCC(F)(F)F)c(-c4ccc(F)cc4)o3)CC2)cc1)Nc1ccc(Oc2ccccc2)cc1
inactive: inhibition [2] 38% | inhibition [3] 4% | outcome [5] | outcome [6] | outcome [7] | outcome [8]
active: growth inhibition [1] 89% | growth inhibition [4] 102%

C[C@@H](CC1CCCCC1)OC(=O)N(C)[C@@H]1CCN(C#N)C1
active: growth inhibition [1] 96% | growth inhibition [4] 95%
inactive: inhibition [2] 5% | inhibition [3] 3% | outcome [5] | outcome [6] | outcome [7] | outcome [8]

CCNC(C)(C)CN(Cc1ccc(-c2ccc(C(F)(F)F)cc2)cc1)C(=O)Cn1c(CCc2cccc(F)c2F)nc(=O)c2ccccc21
active: growth inhibition [1] 70% | growth inhibition [4] 97%
inactive: inhibition [2] 47% | inhibition [3] -7% | outcome [5] | outcome [6] | outcome [7] | outcome [8]

CC1CCCCC1N(C)C1CCN(CCCNC(=O)C=Cc2ccccc2Cl)CC1 (stereo not given)
inactive: growth inhibition [1] 14% | inhibition [2] 30% | inhibition [3] 3% | outcome [5] | outcome [6] | outcome [7] | outcome [8]
active: growth inhibition [4] 100%

CCN1CCC(N(Cc2ccc(-c3ccc(C(F)(F)F)cc3)cc2)C(=O)Cn2c(SCc3ccc(F)cc3)nc(=O)c3c2CCC3)CC1
active: growth inhibition [1] 96% | growth inhibition [4] 90%
inactive: inhibition [2] 46% | inhibition [3] 2% | outcome [5] | outcome [6] | outcome [7] | outcome [8]

COc1ccc(CNCc2ccc(-c3cccc(-c4nc5ccccc5[nH]4)c3)cc2)cc1
active: growth inhibition [1] 85% | inhibition [2] 57% | growth inhibition [4] 101%
inactive: inhibition [3] -3% | outcome [5] | outcome [6] | outcome [7] | outcome [8]

CCOc1ccc(-c2nonc2NC(=O)c2ccccc2Cl)cc1OCC
active: growth inhibition [1] 100% | growth inhibition [4] 101%
inactive: inhibition [2] 3% | inhibition [3] 4% | outcome [5] | outcome [6] | outcome [7] | outcome [8]

CN(C)c1ccc2nc(N)nc(N)c2c1Cl
inactive: growth inhibition [1] -1% | inhibition [3] 2% | outcome [5] | outcome [6] | outcome [7] | outcome [8]
active: inhibition [2] 68% | growth inhibition [4] 98%

O=C(Nc1cccc(C(F)(F)F)c1)NC1CCN(c2ccnc3cc(Cl)ccc23)C1 (stereo not given)
inactive: inhibition [2] 18% | inhibition [3] 6% | outcome [5] | outcome [6] | outcome [7] | outcome [8]
active: growth inhibition [1] 89% | growth inhibition [4] 101%

Cc1cc(N[C@@H](Cc2ccccc2)C(=O)Nc2ccccc2)nc(NCC2CCCCC2)n1
active: growth inhibition [1] 55% | growth inhibition [4] 98%
inactive: inhibition [2] 12% | inhibition [3] 1% | outcome [5] | outcome [6] | outcome [7] | outcome [8]

Cc1ccc(C(CC(=O)Nc2nccs2)c2ccc(OC(C)C)cc2)cc1 (stereo not given)
active: growth inhibition [1] 90% | growth inhibition [4] 94%
inactive: inhibition [2] 5% | inhibition [3] 3% | outcome [5] | outcome [6] | outcome [7] | outcome [8]

Cc1[nH]n(-c2cccc(Cl)c2)c(=O)c1-c1ccc(Cl)cc1
active: growth inhibition [4] 99%
inactive: growth inhibition [1] 41% | inhibition [2] 0% | inhibition [3] -8% | outcome [5] | outcome [6] | outcome [7] | outcome [8]

O=C(NCCc1ccccc1)N(Cc1ccccc1-c1cccc(CNC2CCCC2)c1)C1CCN(Cc2ccccc2)CC1
inactive: inhibition [2] 31% | inhibition [3] 5% | outcome [5] | outcome [6] | outcome [7] | outcome [8]
active: growth inhibition [1] 87% | growth inhibition [4] 95%

Cc1cccc(CN2CCC(C(=O)Nc3ccc(-c4nc5ccccc5[nH]4)cc3)CC2)n1
active: growth inhibition [4] 96%
inactive: growth inhibition [1] 3% | inhibition [2] -9% | inhibition [3] 6% | outcome [5] | outcome [6] | outcome [7] | outcome [8]

COc1ccc(-n2cc(C(=O)c3cc(Br)ccc3O)cc(C#N)c2=O)cc1Cl
inactive: growth inhibition [1] 23% | inhibition [2] 29% | inhibition [3] -5% | outcome [5] | outcome [6] | outcome [7] | outcome [8]
active: growth inhibition [4] 99%

COc1ccc2nccc([C@@H](O)CN3CCC(NC(=O)C(c4cccs4)N4CCN(c5ccc(F)cc5)CC4)CC3)c2c1 (stereo not given in full)
inactive: growth inhibition [1] 45% | inhibition [2] 9% | inhibition [3] 3% | outcome [5] | outcome [6] | outcome [7] | outcome [8]
active: growth inhibition [4] 97%

O=C(NC1c2ccccc2Oc2ccccc21)c1ccccc1O
active: growth inhibition [4] 95%
inactive: growth inhibition [1] -3% | inhibition [2] -3% | inhibition [3] -1% | outcome [5] | outcome [6] | outcome [7] | outcome [8]

CCCCN(CCCC)CCCN(CCCN(CCCC)CCCC)c1cc(C)nc(Nc2ccc(Br)cc2)n1
inactive: inhibition [3] -4% | outcome [5] | outcome [6] | outcome [7] | outcome [8]
active: growth inhibition [1] 98% | inhibition [2] 51% | growth inhibition [4] 99%

COc1cc2nc(C)nc(Nc3cccc(Br)c3)c2cc1OC
active: growth inhibition [1] 82% | growth inhibition [4] 101%
inactive: inhibition [2] 0% | inhibition [3] -8% | outcome [5] | outcome [6] | outcome [7] | outcome [8]

CCCCCCCCCN(CCC)C(=O)[C@@H]1OC(C(=O)OC(c2ccccc2)c2ccccc2)=C[C@H](NC(=O)OC(C)(C)C)[C@H]1NC(C)=O
active: growth inhibition [4] 91%
inactive: growth inhibition [1] 49% | inhibition [2] 0% | inhibition [3] -1% | outcome [5] | outcome [6] | outcome [7] | outcome [8]

CN(C)CCCn1cncc1-c1ccc2ncnc(Nc3ccc(OCc4ccccc4)cc3)c2c1
active: growth inhibition [1] 101% | growth inhibition [4] 101%
inactive: inhibition [2] 37% | inhibition [3] 2% | outcome [5] | outcome [6] | outcome [7] | outcome [8]

CC(C)CNCc1cccc(-c2ccccc2CNC2CCN(Cc3ccccc3)CC2)c1
active: growth inhibition [4] 100%
inactive: growth inhibition [1] 39% | inhibition [2] 25% | inhibition [3] -6% | outcome [5] | outcome [6] | outcome [7] | outcome [8]

Cc1nc(-c2nc(NCCc3cnccn3)ncc2-c2ccsc2)sc1C
active: growth inhibition [4] 98%
inactive: growth inhibition [1] 40% | inhibition [2] -7% | inhibition [3] 0% | outcome [5] | outcome [6] | outcome [7] | outcome [8]

Oc1ccc(-c2cncc(NCc3ccc(F)c(F)c3)c2)cc1
active: growth inhibition [1] 80% | growth inhibition [4] 95%
inactive: inhibition [2] -14% | inhibition [3] -3% | outcome [5] | outcome [6] | outcome [7] | outcome [8]

Cc1cccc2[nH]c(-c3ccc(-c4cccc(NC(=O)C(=O)c5cccn5C)c4)cc3)nc12
active: growth inhibition [4] 98%
inactive: growth inhibition [1] 17% | inhibition [2] 30% | inhibition [3] 3% | outcome [5] | outcome [6] | outcome [7] | outcome [8]

O=C(Nc1ccc(Cl)cc1)Nc1ccc(-c2cccc(-c3nc4ccc(F)cc4[nH]3)c2)cc1
inactive: inhibition [3] -1% | outcome [5] | outcome [6] | outcome [7] | outcome [8]
active: growth inhibition [1] 96% | inhibition [2] 74% | growth inhibition [4] 101%

Cc1[nH]c(C)c(-c2ccc(OCc3ccc(F)cc3)nc2)c(=O)c1Br
active: growth inhibition [1] 97% | growth inhibition [4] 97%
inactive: inhibition [2] 41% | inhibition [3] -4% | outcome [5] | outcome [6] | outcome [7] | outcome [8]

Oc1ccc2[nH]c(-c3cccc(F)c3)nc2c1CN1CCC(N2CCCC2)CC1
active: growth inhibition [1] 54% | growth inhibition [4] 100%
inactive: inhibition [2] 0% | inhibition [3] -6% | outcome [5] | outcome [6] | outcome [7] | outcome [8]

Oc1cc2c(cc1CN1CCN(Cc3ccc(Cl)s3)CC1)CCC2
active: growth inhibition [1] 76% | growth inhibition [4] 98%
inactive: inhibition [2] 7% | inhibition [3] -3% | outcome [5] | outcome [6] | outcome [7] | outcome [8]

CCCN(c1ccc(C(F)(F)F)cc1[N+](=O)[O-])S(=O)(=O)C(c1ccccc1)c1ccc(C(F)(F)F)cc1[N+](=O)[O-] (stereo not given)
inactive: growth inhibition [1] 49% | inhibition [2] -11% | inhibition [3] 1% | outcome [5] | outcome [6] | outcome [7] | outcome [8]
active: growth inhibition [4] 94%

CCCCCCCN1CC[C@@H](CCCc2ccnc3ccc(OC)cc23)[C@@H](CNC)C1
active: growth inhibition [1] 95% | growth inhibition [4] 101%
inactive: inhibition [2] 25% | inhibition [3] -2% | outcome [5] | outcome [6] | outcome [7] | outcome [8]

O=S(=O)(NCCN1CCCC1)c1cccc(-c2cccc(CNCCc3cccs3)c2)c1
active: growth inhibition [4] 102%
inactive: growth inhibition [1] 45% | inhibition [2] 30% | inhibition [3] 0% | outcome [5] | outcome [6] | outcome [7] | outcome [8]

Cc1ccc(OCCCCONC(=O)c2ccccc2)cc1
inactive: growth inhibition [1] 1% | inhibition [2] 6% | inhibition [3] -2% | outcome [5] | outcome [6] | outcome [7] | outcome [8]
active: growth inhibition [4] 96%

CCNc1cc(C(=O)N[C@@H](Cc2ccccc2)[C@H](O)CNCc2cc(OC)cc(OC)c2)cc(N2CCCS2(=O)=O)c1
active: growth inhibition [1] 86% | growth inhibition [4] 99%
inactive: inhibition [2] -4% | inhibition [3] -2% | outcome [5] | outcome [6] | outcome [7] | outcome [8]

O=C(CCCCCNC(=O)c1ccc(O)c(-c2ccc(Cl)c(Cl)c2)c1)NCCc1ccc(Cl)c(Cl)c1
inactive: growth inhibition [1] 20% | inhibition [3] -6% | outcome [5] | outcome [6] | outcome [7] | outcome [8]
active: inhibition [2] 57% | growth inhibition [4] 97%

O=C(CCCCCNC(=O)c1ccc(O)c(-c2ccc(Cl)c(Cl)c2)c1)NCc1cccc2ccccc12
active: growth inhibition [4] 99%
inactive: growth inhibition [1] 15% | inhibition [2] 2% | inhibition [3] -2% | outcome [5] | outcome [6] | outcome [7] | outcome [8]

O=C(Cn1c(CCc2cccc(F)c2F)nc(=O)c2ccccc21)N(CCCN1CCCCC1)Cc1ccc(-c2ccc(C(F)(F)F)cc2)cc1
active: growth inhibition [1] 94% | inhibition [2] 100% | growth inhibition [4] 103%
inactive: inhibition [3] -2% | outcome [5] | outcome [6] | outcome [7] | outcome [8]

O=C(Nc1ccc(-c2nc3ccc(NC(=O)c4ccc(Br)cc4)cc3[nH]2)cc1)c1ccc(Br)cc1
inactive: growth inhibition [1] 4% | inhibition [2] 40% | inhibition [3] 3% | outcome [5] | outcome [6] | outcome [7] | outcome [8]
active: growth inhibition [4] 98%

CCOc1ccc(C(C)NC(=O)c2cc(Cl)ccc2OC)cc1OCC (stereo not given)
active: growth inhibition [1] 99% | growth inhibition [4] 101%
inactive: inhibition [2] -1% | inhibition [3] -2% | outcome [5] | outcome [6] | outcome [7] | outcome [8]
